Measured values from ChEMBL document CHEMBL3988442, “University of Dundee, Small-Polar-MMV Screening Library” (2021).
Out of some 69,000 compounds screened, about 950 (1.4%) showed an effect of 50% or more. The list comes from a sample in which strong results are over-represented; it also holds similar structures and randomly drawn compounds.

The compounds below were run on Mycobacterium tuberculosis (assay: Cornell M. t heat shock assay; also: in the data most compounds retested in dose-response had high values).
Assay type: functional, organism-based
Parameters: dose or concentration left out as unconfirmed

| SMILES | Percent Effect [%] |
| --- | --- |
| COCC1CC2(CCN(c3cccc(C)n3)CC2)CN1C(C)C.O=C(O)C(F)(F)F.O=C(O)C(F)(F)F (centres undefined) | 24.58 |
| CSc1ccc(CN2C[C@@H]3CC[C@@](O)(c4ccc(C)cn4)[C@@H]3C2)cc1 | 28.36 |
| O=c1oc2ccccc2n1CCCN1CCCC1c1ccc(O)cc1 (centres undefined) | -35.87 |
| COc1cccc(CNC2CCCOc3cc(C)ccc32)n1 (centres undefined) | -23.35 |
| COc1ccccc1N1CCC(CNCc2cccc(O)c2)C1 (centres undefined) | 14.53 |
| COCC(=O)N1CCN(Cc2cccnc2)c2ncccc2C1.O=C(O)C(F)(F)F.O=C(O)C(F)(F)F | -17.68 |
| CNC(=O)CN1CC[C@H]2CN(C(=O)c3ccc(C)cc3)C[C@H]2C1.O=C(O)C(F)(F)F | -25.29 |
| CN1CCN(c2nc(-c3cnn(C)c3)cs2)CC1 | -2.615 |
| O=C(Nc1nccs1)c1csc(NC2CCCC2)n1 | 106.3 |
| O=C(c1ccco1)N1CCc2ncnc(NCc3ccccn3)c2CC1 | 44.89 |
| CCn1ncc2c1CN(CCc1cccc(Cl)c1)CC2COC.O=C(O)C(F)(F)F.O=C(O)C(F)(F)F (centres undefined) | -10.95 |
| Cc1noc(C)c1CS(=O)(=O)Cc1nc(C2CC2)no1 | 6.324 |
| COc1cc(C(=O)NS(=O)(=O)c2cncc(Br)c2)cc(Cl)c1OC | -14.73 |
| COc1ccc(Cl)cc1CS(=O)(=O)Cc1nc(C)no1 | 62.62 |
| CNC(=O)CCCNc1cc(C)nc2cc(C)nn12 | -5.305 |
| CCC(=O)N1CCN(C(=O)Cn2cccn2)CC1 | 62.88 |
| O=C1CCCC2=C1C(c1ccccc1F)Nc1nonc1N2 (centres undefined) | -20.35 |
| O=C(O)C(F)(F)F.c1ccc(CN2CCc3ncnc(C4CC4)c3CC2)cc1 | -16.81 |
| COc1ccc(C2=CNC(C(F)(F)F)=CC2N)cc1 (centres undefined) | 1.706 |
| Cc1cccc(NC(=O)c2csc(NCC(C)C)n2)n1 | -0.3454 |
| CCC1(CC)Cc2ccccc2-c2nc(NCCCO)[nH]c(=O)c21 | 0.6588 |
| CC(C)c1ccc(CN2C(=O)C3(CCNCC3)Nc3ccccc32)cc1 | 76.57 |
| c1ccc(CO[C@H]2C[C@@H]3CN(Cc4cccnc4)C[C@@H]3C2)cc1 | -10.82 |

| SMILES | Percent Effect [%] |
| --- | --- |
| COc1ccc(CN(C)CC(O)COCc2ccccc2Cl)c(OC)c1.O=C(O)C(=O)O (centres undefined) | 10.76 |
| CCC(=O)N1CCC(c2cncc(Oc3cccnc3)n2)CC1 | -19.43 |
| Cc1ccc(C(=O)N2CC(=O)N(Cc3ccco3)CC(O)C2)cc1 (centres undefined) | 34.47 |
| FC(F)(F)c1ccc(-c2cc(NC3CCNCC3)nc3[nH]ccc23)nc1 | 16.27 |
| Cc1nc(-n2nc(C3CC3)cc2NC(=O)C(C)C)[nH]c(=O)c1C | 96.45 |
| COCCN(C(=O)c1ccccn1)c1nc2c(s1)CCc1c-2cnn1C | 15.96 |
| Cc1nn(C)c(Cl)c1C1CCCN1C(=O)c1ccc(C(N)=O)cn1 (centres undefined) | -15.15 |
| O=C(COc1ccccc1)N1C[C@@H]2COC[C@]2(COc2cccnc2)C1.O=C(O)C(F)(F)F | 12.4 |
| CC(=O)N1CCN(c2ccc3ccc(C(=O)NC4CCCC4)cn23)CC1 | 69.47 |
| CC1c2ncc(Cn3cccn3)n2CCN1c1ncccn1.O=C(O)C(F)(F)F (centres undefined) | 40.47 |
| COc1cccc(Nc2nc(-c3ccncc3)nc3c2CNCC3)c1.Cl | 9.794 |
| Fc1cccc(CN2C[C@@H]3CN(Cc4ccccn4)C[C@@H]3C2)c1.O=C(O)C(F)(F)F.O=C(O)C(F)(F)F | 35.12 |
| O=C(N1CCCC1)C12CC(CN1Cc1nccs1)C2 | 42.03 |
| COc1ccc(C)cc1CN1CCCC1c1noc(C2CC2)n1 (centres undefined) | 82.36 |
| CN(CC1CCN(c2ccccc2)C1)c1ccc(Cn2ccnc2)cn1 (centres undefined) | 105.3 |
| CCCC(=O)N1CCC(c2cc3cccnc3c(O)n2)CC1 | -11.07 |
| COc1cccc(CN2C[C@@H]3COC[C@]3(CNC(=O)C3CC3)C2)c1.O=C(O)C(F)(F)F | 18.07 |
| Cc1c(C(=O)NC2=NCCS2)cnn1-c1ccc(Cl)cc1 | 22.26 |
| CN1C(=O)CC(c2ccccc2)C12CCN(CCO)CC2.O=C(O)C(F)(F)F (centres undefined) | 13.27 |
| CCOc1ncccc1NC(=O)c1cc(C)sc1C | 19.66 |
| Cc1ccc(C2CCCN2S(=O)(=O)N(C)Cc2cnccn2)o1 (centres undefined) | -5.103 |
| CC(C)(C)n1cc(C(=O)NCCCn2ccnc2)c2cccnc21 | -4.729 |
| CC(C)n1c2ccccc2c2c1cc(C(=O)N(C)C)n2C(=O)N(C)C | 11.26 |

| SMILES | Percent Effect [%] |
| --- | --- |
| Cc1cc(=O)[nH]c(-n2nc(-c3cccs3)cc2N)n1 | 94.15 |
| CN(C)Cc1cc(C2CCN(C(=O)C3CC34CCC4)CC2)nn1C.Cl (centres undefined) | -10.56 |
| Cc1cccnc1CN1CC[C@H](Oc2cccc(F)c2)[C@@](C)(O)C1 | 104.4 |
| Cc1ccc(C)c(-n2cc(CN3CCOCC3)c(-c3ccccc3)n2)c1 | 9.683 |
| Cc1ccccc1N1CCN(c2cc(N(C)C)ncn2)C(C)C1 (centres undefined) | 21.52 |
| Cc1cccc(CNC(=O)CC2CCN(Cc3ccccn3)CC2)n1 | -18.17 |
| Cc1nc2c(c(NCc3nc4ccccc4s3)n1)CCNCC2 | 105.4 |
| COCCO[C@@H]1CCN(C(=O)c2ccc(C)o2)[C@@H]1Cc1cccnc1.O=C(O)C(F)(F)F | 104.5 |
| Cc1oc(-c2ccc(Cl)cc2)nc1C(=O)NC1=NCCS1 | 105.8 |
| O=C(Nc1cccc(F)c1)NC1CCN(Cc2ccncc2)CC1 | -8.889 |
| Cc1noc(NC(=O)c2ccc(F)cc2)n1 | 105.9 |
| Cc1ccc(CN2CCn3c(CN(C)C(C)C)cnc3C2)s1.O=C(O)C(F)(F)F.O=C(O)C(F)(F)F | -14.26 |
| Cl.NCc1ccc(Oc2ccc(F)c(F)c2)cc1C(F)(F)F | 1.199 |
| Cl.OC1(c2ccc(F)cc2)CCN(Cc2ccccc2N2CCCC2)CC1 | 3.038 |
| COc1ccc(NC(=O)Cn2nc(C)c(C)cc2=O)cc1 | 2.037 |
| COCCC(=O)NC1CCN(CC2(c3cccc(F)c3)CCCC2)CC1.Cl | 23.79 |
| C=C1C(C)(C)[C@H]2CC[C@]1(C(=O)N1CCC(n3cc(CCO)nn3)CC1)C2 | -7.185 |
| CS(=O)(=O)c1nccn1Cc1ccc(C(N)=O)cc1 | 2.892 |
| O=C(O)C(F)(F)F.O=C(O)C(F)(F)F.c1cncc(OC[C@@H]2CC[C@H]3[C@H](CCN3Cc3cccs3)O2)c1 | -169 |
| CC(C)CN1CCC2(C=C(C(=O)NC3CC3)c3ccccc32)CC1.O=C(O)C(F)(F)F | -0.1524 |
| CCOc1ccccc1CNC(=O)Cn1ccc2c(C)nn(C)c2c1=O | 9.293 |
| Cn1cc(-c2ncc3c(c2C(=O)O)CCN(Cc2ccccn2)C3)cn1.O=C(O)C(F)(F)F.O=C(O)C(F)(F)F | 44.96 |
| CCn1ncc2c1CN(C(=O)c1cscn1)CC2COC.O=C(O)C(F)(F)F (centres undefined) | 5.615 |

| SMILES | Percent Effect [%] |
| --- | --- |
| Cc1cccc(C2CCCN2Cc2nc(N)nc(N(C)C)n2)c1C (centres undefined) | 47.4 |
| CCCc1nc(NCCCOC)c2c(n1)c(C)nn2CC | -13.02 |
| Cc1nn(C)c2nc(-c3ccccn3)nc(NCCCOC(C)C)c12 | 98.39 |
| CN(C)CCOCC1CN(Cc2cccs2)Cc2ccnn2C1.O=C(O)C(F)(F)F.O=C(O)C(F)(F)F.O=C(O)C(F)(F)F (centres undefined) | -22.31 |
| CS(=O)(=O)N1CC[C@H]2OCC[C@@]2(C(=O)NCCc2ccccn2)C1.O=C(O)C(F)(F)F | -5.552 |
| COCCN1C(=O)[C@H]2CC[C@@H]1CN(Cc1nnc(-c3ccccc3)o1)C2 | 0.9802 |
| CCc1cnc(N)nc1NC(C)c1cnn(C)c1 (centres undefined) | -5.78 |
| Cc1cccc(CN2CC[C@@H]3[C@@H]2CCN3C(=O)c2cc(C)on2)n1.O=C(O)C(F)(F)F | -16.64 |
| COC(=O)c1cccc(CN(C)C(C)c2ccccn2)c1 (centres undefined) | -7.966 |
| CCN(CC)c1ccc(NS(=O)(=O)c2cccnc2)cn1 | 61.96 |
| Fc1cnc(N2CCCC3(CCN(Cc4ccco4)C3)C2)nc1.O=C(O)C(F)(F)F.O=C(O)C(F)(F)F (centres undefined) | -39.88 |
| CN1[C@H](CN2CCCC2)C[C@@H]2CN(C(=O)Cc3ccsc3)CC[C@@H]21.O=C(O)C(F)(F)F.O=C(O)C(F)(F)F | -7.166 |
| O=c1[nH]nc(CNCc2ccc(OC34CCCN(CC3)C4)cc2)[nH]1 (centres undefined) | -6.374 |
| CN(C)[C@@H]1CN(C(=O)Cc2ccsc2)[C@@H]2CCCO[C@H]12.O=C(O)C(F)(F)F | 1.941 |
| COc1ccc(NC(=O)Cn2nc(C)c(C)cc2=O)cc1OC | 2.159 |
| COc1ccc(CNC(C)Cn2cccn2)cc1F (centres undefined) | -3.821 |
| O=C(NC1CC1)[C@H]1C[C@@H]2CCN(CCc3ccccc3)C[C@H]2O1.O=C(O)C(F)(F)F | -1.701 |
| Cc1ccc(N2Cc3cnn(C)c3C(COCC3CC3)C2)nn1.O=C(O)C(F)(F)F.O=C(O)C(F)(F)F (centres undefined) | 49.24 |
| CN(C)CC1CSCCCN1C(=O)c1ccsc1 (centres undefined) | -29.65 |
| CN(C)C(=O)c1nn(C)c2c1CN(Cc1ccc(F)cc1)C2.O=C(O)C(F)(F)F | -35.3 |
